{
  "source": "PubChem BioAssay (EPA / NIEHS)",
  "note": "Where “and” joins values, the source holds several entries; their conditions need not be identical. Identical values can stand only once. Results filed as inconclusive are left out. Calls of active or inactive are those of the source. The calls were made as follows: active = hit-call score of the fitted dose curve at least 0.9, where 1 is the maximum; inconclusive = response in the unintended direction; inactive = score below 0.9.",
  "data": [
    {"target": "human Peripheral-type Benzodiazepine Receptor (PBR), TSPO (gene 706) (UniProt P30536)", "sequence (P30536 whole entry, looked up)": "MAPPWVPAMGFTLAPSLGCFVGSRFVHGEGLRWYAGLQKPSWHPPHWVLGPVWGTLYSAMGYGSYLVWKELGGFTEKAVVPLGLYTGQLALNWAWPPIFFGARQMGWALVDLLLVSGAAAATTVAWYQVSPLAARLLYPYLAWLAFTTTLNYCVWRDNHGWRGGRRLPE", "assay": "NVS_MP_hPBR: NovaScreen (NVS) Membrane Protein Assay for human Peripheral-type Benzodiazepine Receptor (PBR) (AID 2283331)", "method": "NVS_MP_hPBR is a biochemical, single-readout assay that uses extracted gene-proteins from Human colonic cell membranes in a tissue-based cell-free assay. Measurements were taken 1 hour after chemical dosing in a 48-well plate.NVS_MP_hPBR is one of one assay component(s) measured or calculated from the NVS_MP_hPBR assay. It is designed to make measurements of radioligand binding, a form of binding reporter, as detected with scintillation counting signals by Filter-based radiodetection technology.Data from the assay component NVS_MP_hPBR was analyzed into 1 assay endpoint. This assay endpoint, NVS_MP_hPBR, was analyzed in the positive analysis fitting direction relative to DMSO as the negative control and baseline of activity. Using a type of binding reporter, loss-of-signal activity can be used to understand changes in the binding as they relate to the gene TSPO. Furthermore, this assay endpoint can be referred to as a primary readout, because the performed assay has only produced 1 assay endpoint. To generalize the intended target to other relatable targets, this assay endpoint is annotated to the transporter intended target family, where the subfamily is cholesterol transporter.\nBinding assays used specific radioligands (tritiated, iodinated) with non-radioactive competitive displacement ligands in agonist or antagonist protocols (as indicated) and various reference compounds and inhibitors to titrate specific binding to receptors and transporters. Most enzyme assays (CYPs, kinases, phosphatases, proteases, HDACs) used recombinant protein and specific substrates (fluorescence mostly, some colorimetric and radioactive) and inhibitors, followed by a biochemical separation of substrate and product. All assays for the biochemical HTS were initially run in duplicate at a single concentration (10 uM for CYP450 assays and 25 uM for all others). […] Each assay was run with positive and negative controls, and concurrent controls on every plate. The follow-up (secondary) screen tested active chemical-pairs in concentration series, as well as a few additional assays not tested in the primary screen, some selected negative inactives, and several cases re-run in the concentration series for confirmatory purposes.", "values": [
      {"smiles": "Cc1ccc2c(c1N)C(=O)c1ccccc1C2=O", "AC50": "13.9 µM (active)"},
      {"smiles": "CCOP(=S)(OCC)SCn1nnc2ccccc2c1=O", "AC50": "11.2 µM (active)"},
      {"smiles": "CO/N=C(/C(=O)OC)c1ccccc1COc1ccccc1C", "AC50": "2.76 µM (active)"},
      {"smiles": "Cc1cc(C)c(C(=O)P(=O)(c2ccccc2)c2ccccc2)c(C)c1", "AC50": "3.55 µM (active)"},
      {"smiles": "CCCCC(CC)COP(=O)(Oc1ccccc1)Oc1ccccc1", "note": "(centres undefined)", "AC50": "10.9 µM (active)"},
      {"smiles": "O=P(OCC(Br)CBr)(OCC(Br)CBr)OCC(Br)CBr", "note": "(centres undefined)", "AC50": "1.25 µM (active) and 139 nM (active)"},
      {"smiles": "CCOP(=S)(Oc1ccc([N+](=O)[O-])cc1)c1ccccc1", "note": "(centres undefined)", "outcome": "inactive"},
      {"smiles": "CC(C)(C)c1ccc(O)cc1", "outcome": "inactive"},
      {"smiles": "C=CC(=O)OCC(CC)(COC(=O)C=C)COC(=O)C=C", "AC50": "17.2 µM (active)"},
      {"smiles": "CCC(C)(C)c1ccc(O)cc1", "outcome": "inactive"},
      {"smiles": "c1ccc(OP(Oc2ccccc2)Oc2ccccc2)cc1", "AC50": "17.6 µM (active)"},
      {"smiles": "CCCCOCCOP(=O)(OCCOCCCC)OCCOCCCC", "AC50": "7.98 µM (active) and 6.27 µM (active)"},
      {"smiles": "N#Cc1c(-c2ccc(Cl)cc2)[nH]c(C(F)(F)F)c1Br", "AC50": "0.122 µM (active)"},
      {"smiles": "Oc1ccc(I)cc1", "outcome": "inactive"},
      {"smiles": "CC(C)(C)c1ccccc1OP(=O)(Oc1ccccc1)Oc1ccccc1", "AC50": "1.16 µM (active)"},
      {"smiles": "CCOP(=S)(OCC)SCS(=O)(=O)CC", "AC50": "25 µM (active)"},
      {"smiles": "O=P(Oc1ccccc1)(Oc1ccccc1)Oc1ccccc1", "AC50": "2.61 µM (active)"},
      {"smiles": "Nc1ccc2ccccc2c1", "AC50": "6.61 µM (active)"},
      {"smiles": "CCOP(=S)(NC(C)C)Oc1ccccc1C(=O)OC(C)C", "note": "(centres undefined)", "AC50": "9.3 µM (active)"}
    ]}
  ]
}
